Lassa entry inh – blocks Lassa virus binding to or entry into cells; Potency, µM (highest dose often 37.9 µM), without a hit: at the top dose activity change, negative = inhibition, actives largely listed as inhibitors; Lassa virus pseudotype entry inhibition, cell reporter; hit rate 1.2% among 300,000; calls by dose curve; tested in HEK293 cells; note: potency is the fitted concentration of half-maximal effect; % is set by controls: 0 for no effect and ±100 for the full control effect; nearly all actives have a fitted effect of over 50% in size
Shiga toxin inh – inhibitors of Shiga toxin in Vero cells; Vero cells, Shiga toxin protein synthesis inhibition reporter; inhibition, % at 38.7 µM; hit rate 9.2% among 290,000; AID 2315; in the data active = inhibition mostly above about 28%, no sharp cut-off; inactive = mostly below about 43%; note: 0% is about no effect
MARV entry inh – inhibitors of Marburg virus binding or cell entry | Marburg virus pseudotyped entry inhibition, cell reporter | Potency, µM (titrated, usually from 37.8 µM), without a hit: top-dose activity change, negative = inhibition, hits mostly inhibitors | hit rate 1.8% among 300,000; calls by dose curve; tested in HEK293 cells; note: potency is the fitted concentration of half-maximal effect; % is set by controls: 0 for no effect and ±100 for the full control effect
Cycloheximide cs – affects cycloheximide protein synthesis inhibition readout, counter-screen; cell reporter, cycloheximide protein synthesis inhibition counterscreen; max response, %; AID 2314; hit rate 12% among 300,000; in the data active = max response mostly above about 13%, no sharp cut-off; inactive = mostly below about 14%; note: read at 38.3 µM for the half of the compounds with a filed dose; 0% is about no effect
Starred values were filed as active, the others as inactive; ? = inconclusive; · = no result given; ! = not confirmed by another sample; [ ] = dose if it differs, or a comment. The list is not random: actives were taken first. Their share in the collection is about 12%.

SMILES	Lassa entry inh	Shiga toxin inh	MARV entry inh	Cycloheximide cs
Cc1ccc(N2C(=O)N3[C@H](c4ccc(Cl)cc4)[C@@H]4C(=O)N(C5CCCCC5)C(=O)[C@@H]4[C@]3(Cc3ccccc3)C2=O)cc1	·	19.3*	·	9.7*
c1ccc2c(-c3nnc(SCc4cn5ccccc5n4)o3)c[nH]c2c1	-23.7%	14.5	21.9%	7.4
O=C(COC(=O)c1cccnc1SCC(=O)NCc1ccccc1)NCc1ccccc1	1.3%	4.2	-1.4%	10.5
CCc1ccc2[nH]cc(S(=O)(=O)c3ccc(C(C)C)cc3)c(=O)c2c1	2.0%[46.1 µM]	·	4.1%[46.1 µM]	·
O=c1c(-c2ccc3c(c2)OCCO3)coc2c(CN3CCOCC3)c(O)ccc12	5.9%	32.9*	10.4%	39.1*
C(=N\NC1=Nc2cccc3cccc1c23)/c1cccnc1	·	72.2*	?	40.0*
CC#CCN1c2ccccc2[C@]23CCC(=O)N(Cc4ccco4)C2=NC(C(=O)OC)=C(C(=O)OC)[C@H]13	·	·	-44.4%[14.2 µM]	·
COc1ccccc1CNC(=O)CCc1ccccc1	·	5.4	·	7.8
COc1ccc(OCC(=O)NCc2nc(-c3ccccc3)no2)cc1	1.5%	·	4.6%[46.1 µM]	·
Cn1c(C(C#N)C(=O)c2ccco2)nc2ccccc21 (stereo not given)	4.8%	70.8*	?	34.0*
COc1ccc(NC(=O)C2CC(c3c(F)cccc3Cl)=NO2)cc1 (stereo not given)	·	·	·	17.5*
CN(C(=O)c1ccc2nccnc2c1)C1CCCCC1	·	43.2	·	11.7
COc1ccc(-c2cc(C(=O)NCC(C)C)no2)cc1	?	70.8*	?	37.9*
O=C(NCCCCc1ccccc1)c1ccccc1Cl	-1.3%	57.6*	17.3%[46.1 µM]	23.9*
CS(=O)(=O)Nc1ccccc1C(=O)Nc1ccc2c(c1)OCCO2	0.8%	46.3	4.1%	15.2*
O=C(c1ccc2c(c1)OCO2)N1CCN(c2ccc(F)cc2)CC1	-11.1%	32.7	13.6%	18.5*
Cc1cc(C)nc(Nc2cccc(Cl)c2)n1	·	33.6	·	15.1*
Cc1nc2c(-c3ccc(F)cc3)cnn2c2c1CCC2	?	53.1*	?	37.7*
Cc1ccc(F)cc1CNC(=O)C1CCC(=O)N(CCc2ccccc2)C1 (stereo not given)	·	12.5	·	9.1
Cc1ccc(C)c(CN2C(=O)c3ccccc3S(=O)(=O)c3ccc(C(=O)NCCC4=CCCCC4)cc32)c1	-21.7%[46.1 µM]	·	?	·
CN1CCc2c(sc3c2c(=O)n(-c2ccccc2)c2n[nH]c(=S)n32)C1	17.4%	-13.4	-16.6%	0.4
O=C(CNc1ccccc1)c1ccc([N+](=O)[O-])cc1	3.8%	-12.9	?	-5.3
CCOC(=O)C1=C(C)NC(=O)C1CC(=O)O (stereo not given)	-0.1%	-6.0	16.6%	6.5
CN(C(=O)CSc1nc2ccccc2c(=O)n1C)C1CCS(=O)(=O)C1 (stereo not given)	11.5%[46.1 µM]	·	-1.9%[46.1 µM]	·
COc1ccc(Cl)cc1NC(=O)C/C(C)=N/NC(=O)Cc1ccccc1	-4.0%	43.6*	-10.4%[46.1 µM]	15.5
SMILES	Lassa entry inh	Shiga toxin inh	MARV entry inh	Cycloheximide cs
O=C(CSc1nnc2ccccn12)Nc1ccc2c(c1)OCO2	-11.7%[46.1 µM]	31.0	?	17.9*
Cc1cc(C(=O)COC(=O)c2ccc3c(c2)OCO3)c(C)n1Cc1cccs1	?	127.9*	-25.5%	54.2*
COc1ccccc1CNC(=O)CN(CCc1ccccc1)S(C)(=O)=O	-21.6%[46.1 µM]	-13.1	-8.7%[46.1 µM]	6.8
O=[N+]([O-])c1cc(C(F)(F)F)ccc1N1CCCC(O)C1 (stereo not given)	2.2%	15.6	?	2.0
CC(=Nc1ccc(O)cc1)c1sc2ccccc2c1O	4.7%	95.1*	11.7%[46.1 µM]	47.8*
Cc1ccc(Cl)cc1N1CCN(C(c2cccnc2)c2nnnn2C2CCCCC2)CC1 (stereo not given)	?	-9.7	14.6µM*!	-4.2
CCOC(=O)Cc1ccc(NCc2ccc(Cl)cc2)cc1	-13.4%	23.4	1.2%	12.1
O=C(CSc1nnc(-c2ccccc2)o1)N1CCCCC1	-16.9%[46.1 µM]	90.2*	?	18.0*
COCCNC(=O)CSc1ccc(-c2nc3ccccc3[nH]2)cn1	·	5.1	·	10.2
Clc1cccc(Cl)c1COn1nnc2ccccc21	-27.4%[14.3 µM]	37.3	7.8%	24.9*
Cc1cccc(C(=O)Nc2ccc(C(=O)N3CCCCC3C)cc2)c1 (stereo not given)	-3.7%	29.5	-18.2%	23.6*
N#C/C(=N\Nc1ccc(Cl)cc1)C(=N)N1CCCCCC1	-0.3%	144.6*	4.5%	42.8*
COCC(C)Nc1ncnc2c1cnn2-c1ccc(C)c(C)c1 (stereo not given)	1.1%[46.1 µM]	·	·	·
COc1ccc2[nH]c3c(=O)n4c(nc3c2c1)SCCC4	-30.1%	28.8	?	25.1*
O=C(O)C(Cc1ccccc1)Nc1ccc([N+](=O)[O-])cc1[N+](=O)[O-] (stereo not given)	2.9%	32.4	4.3%[46.1 µM]	20.3*
Cc1ccc(OCCNC(=O)c2ccco2)cc1C	13.2%	73.7*	-1.5%	16.7*
COc1ccc(NC(=O)CCl)cn1	·	11.2	·	-1.6

Compound activity (PubChem BioAssay)
